# Reference: PubChem BioAssay AID602342 (Broad Institute, 2012)
# The whole screen tested about 340,000 compounds, of which about 1,000 (0.29%) were called active.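 The calls were made as follows: active = mean replicate activation score at least 90 and every replicate individually at or above 90; inconclusive = only one of the two criteria met; inactive = neither criterion met.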 Only a selection was taken, and actives are over-represented in it overall.
# Assay: compounds raising miR-122 luciferase sensor output – cell-based, single point, plate reader, miR-122 inhibitor project, primary screen (AID 602342);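 also: higher luciferase means less miR-122 activity so hits act as miR-122 inhibitors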
# Conditions: Huh7 miR-122 Renilla luciferase sensor, 48 h, hits give high values, neutral wells = 0, positive control = 100; at 16.7 µM unless noted
row,Compound,activation (reporter increase)
1,C[C@@H]1CN([C@@H](C)CO)C(=O)Cc2cc(NC(=O)C3CC3)ccc2O[C@H]1CN(C)C(=O)NC1CCCCC1,0.966% (inactive)
2,CCC(=O)Nc1ccc2c(c1)C(=O)N(C)[C@@H]1CC[C@@H](CC(=O)NCCc3ccccc3)O[C@H]1CO2,-4.08% (inactive)
3,O=S(=O)(/C=C/c1ccccc1)NCCc1ccccn1,73.3% [at 12.5 µM] (inactive)
4,O=C(NNC(=O)c1cc(S(=O)(=O)N2CCCCC2)ccc1Cl)c1ccccc1O,-7.51% [at 12.5 µM] (inactive)
5,O=C(C1CCC1)N1C[C@H]2[C@@H](c3ccccc31)[C@@H](CO)N2C(=O)c1ccccc1F,-20% (inactive)
6,CO[C@H]1CN(C)C(=O)c2cc(NS(=O)(=O)c3ccccc3)ccc2OC[C@H](C)N(C)C[C@@H]1C,0.654% (inactive)
7,CC(=O)N(C)C[C@H]1Oc2ncc(-c3cccc(F)c3)cc2C(=O)N([C@@H](C)CO)C[C@H]1C,-3.49% (inactive)
8,CCCNC(=O)N1C[C@@H](O)COC[C@@H]2O[C@@H](CC(=O)O)CC[C@H]21,0.047% (inactive)
9,O=C(/C=C(O)/C=C/c1ccc(O)cc1)/C=C/c1ccc(O)cc1,140% [at 12.5 µM] (active)
10,O=C(CN1CCOCC1)Nc1cc(Cl)ccc1Cl,101% [at 12.5 µM] (active)
11,Cc1noc(C)c1NC(=O)N(C)C[C@H]1OCc2cn(nn2)CCCC(=O)N([C@@H](C)CO)C[C@H]1C,0.754% (inactive)
12,Cn1cnc(S(=O)(=O)N2C[C@@H](O)COC[C@H]3O[C@@H](CC(=O)NCc4ccc(F)cc4)CC[C@@H]32)c1,2.69% (inactive)
13,CC1=C(C)CC(C(=O)NNC(=O)c2csc3c2CCC(C(C)(C)C)C3)C(C(=O)O)C1 (stereo unspecified),-0.996% [at 12.5 µM] (inactive)
14,CC(C)NC(=O)N(C)C[C@@H]1Oc2c(NC(=O)c3cnccn3)cccc2C(=O)N([C@@H](C)CO)C[C@@H]1C,4.6% (inactive)
15,C[C@@H]1CCCCO[C@@H](CN(C)Cc2ccncc2)[C@H](C)CN([C@@H](C)CO)C(=O)c2cc(N(C)C)ccc2O1,9.37% (inactive)
16,CN(C[C@@H]1[C@H](c2ccccc2)[C@@H](CO)N1Cc1ccccn1)S(C)(=O)=O,0% (inactive)
17,O=[N+]([O-])c1ccccc1/C=C/CN1CCCC(CO)C1 (stereo unspecified),4.13% [at 12.5 µM] (inactive)
18,COc1ccc(CN(C)C[C@H]2OCCCC[C@@H](C)Oc3ccc(NS(=O)(=O)c4ccccc4)cc3C(=O)N([C@@H](C)CO)C[C@@H]2C)cc1,-4.79% (inactive)
19,CS(=O)(=O)N(CC(=O)Nc1ccc(F)cc1)C1CCCCC1,0.106% [at 12.5 µM] (inactive)
20,COc1ccc(F)cc1S(=O)(=O)NCC(c1ccc2c(c1)OCO2)N1CCN(C)CC1 (stereo unspecified),2.63% [at 12.5 µM] (inactive)
21,COc1ccc(C)cc1S(=O)(=O)Nc1cc2c3c(c1)CCC(=O)N3CCC2,150% [at 12.5 µM] (active)
